# Several values for one entry are separate records, joined by “and”; a condition that tells them apart may be missing. Equal entries are not always repeated. Results filed as inconclusive are left out. For some of these results: Results with a measured potency or affinity are listed apart. Some compounds were tested as several samples or in several runs, with calls that do not always agree. Activity calls are given as the source filed them.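 How the source made its calls, unless noted: active means z-score of at least 1.8 in each of two replicates, scored against plate mean and spread of sample wells; inactive means the rest.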
# What was measured:
# [1] = antimalarial activity against Dd2 strain (AID 2302;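 active means growth inhibition above 50% at the single 2 µM test dose, taken to imply half-maximal potency below 2 µM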;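 further: 0% = DMSO untreated growth and 100% = chloroquine plus artemisinin killed control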); conditions: P. falciparum Dd2 in RBCs, LDH growth readout, 72 h; at 2 µM; stronger effect = higher value
# [2] = HepG2 cytotoxicity, primary screen, cytotoxicity control for P. falciparum antimalarial project, cell-based, ATP luminescence (AID 2303;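 active means inhibition above 50%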;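 further: 0% = DMSO wells and 100% = digitonin-killed cells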); conditions: HepG2 viability, 24-48 h, at 10 µM, stronger effect = higher value
# [3] = molecular target: L-lactate dehydrogenase (Plasmodium falciparum (isolate CDC / Honduras)) (UniProt Q27743); test: PfLDH activity inhibition – cell lysate, 3D7 strain, counter-screen for P. falciparum growth inhibition project (AID 2304; call rule not given here;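 further: 0% = vehicle and 100% = reference inhibitor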); conditions: P. falciparum 3D7 crude extract, LDH APAD/NBT absorbance; at 2 µM; stronger effect = higher value
# [4] = inhibition of 3D7 malaria parasite growth – strain 3D7 (AID 2306; call rule not given here;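 further: 0% = DMSO wells and 100% = chloroquine plus artemisinin control wells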); conditions: P. falciparum 3D7 erythrocytic growth, LDH absorbance, 72 h; at 2 µM; stronger effect = higher value
# [5] = molecular target: Plasmodium falciparum protein kinase 6 (PK6, PF3D7_1337100) (UniProt Q8IDW1); test: PfPK6 kinase inhibitors, biochemical, TCAMS library (AID 1159586; call rule not given here); conditions: recombinant PfPK6, Kinase-Glo ATP depletion luminescence
# [6] = molecular target: Protein kinase 7 (PK7), Plasmodium falciparum 3D7 (PF3D7_0213400) (UniProt Q7YTF7); test: inhibition of Plasmodium PK7 catalytic activity – biochemical, TCAMS antimalarial set, Kinase-Glo luminescence (AID 1159587; call rule not given here); conditions: recombinant PfPK7, Kinase-Glo ATP depletion luminescence
# [7] = molecular target: Calcium-dependent protein kinase 4 (Plasmodium falciparum (isolate 3D7)) (UniProt Q8IBS5); test: PfCDPK4 kinase inhibitors, biochemical, TCAMS library (AID 1159588; cut-off not given, nearly all actives have IC50 up to about 0.91 µM); conditions: recombinant PfCDPK4, Kinase-Glo ATP depletion luminescence
# [8] = growth inhibition of DIPG glioma cells, dose response, cell-based, SU-DIPG-XIII, MIPE4.0, CellTiter-Glo, qHTS (AID 1347061; cut-off not given, nearly all actives have AC50 up to about 37 µM;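 further: cells exposed to compound for 48 hours before readout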); conditions: SU-DIPG-XIII viability, CellTiter-Glo ATP luminescence
# [9] = growth inhibition of DIPG glioma cells, dose response, cell-based, JHH-DIPG-1, MIPE4.0, CellTiter-Glo, qHTS (AID 1347062; cut-off not given, nearly all actives have AC50 up to about 27 µM); conditions: JHH-DIPG-1 viability, CellTiter-Glo ATP luminescence
# [10] = growth inhibition of DIPG glioma cells, dose response, cell-based, SU-DIPG-IV, MIPE4.0, CellTiter-Glo, qHTS (AID 1347063; cut-off not given, nearly all actives have AC50 up to about 30 µM;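 further: compound exposure lasted 48 hours before the viability readout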); conditions: SU-DIPG-IV viability, CellTiter-Glo ATP luminescence
# [11] = modifiers of HSF1 nuclear foci, imaging, Selleck Cancer Library (AID 1347162; in the data active means plate-normalised HSF1 focus index below about 0.46); conditions: human cells, at 10 µM; SSMD: measured here: HSF1 foci SSMD mean; cell count: measured here: cell number; plate-normalised HSF1 focus index: stronger effect = lower value
# [12] = system: Aerobactin synthetase IucA (Klebsiella pneumoniae); test: IucA aerobactin synthetase inhibitors, biochemical, Tocris library, absorbance (AID 1345561; call rule not given here;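 further: 100% = enzyme without compound and 0% = no enzyme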); conditions: purified IucA enzyme assay, absorbance (OD) read-out; stronger effect = lower value;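 tested at 8 µM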
# [13] = viability rescue of complex I mutant cybrids, primary screen, cell-based, galactose medium, ATP luminescence (AID 1645843); conditions: complex I mutant cybrid cells, 72 h, stronger effect = higher value;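 further: positive z means more ATP and so rescue of galactose-driven cybrid death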
# [14] = survival rescue of mitochondrial mutant cells in low glucose, primary screen, MELAS cybrids, Rieske KO mouse fibroblasts, CellTiter-Glo (AID 1508586;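 active means mean z-score across replicates of 1.96 or higher in either the MELAS or the Rieske mutant cell line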;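 further: z relative to plate mean and SD of compound and empty wells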)
# [15] = polyglutamine-triggered caspase-3 activation inhibitors, cell-based (AID 1583); conditions: polyglutamine-induced caspase-3 activation, cell assay; stronger effect = higher value;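 tested at 10 µM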
# [16] = suppressors of polyQ aggregation in yeast, 75Q-TubU reporter (AID 1593); conditions: Yeast 75Q polyglutamine aggregation reporter
# [17] = system: Hepatitis C virus NS3 helicase; test: HCV NS3 helicase inhibitors, primary screen, biochemical, fluorescence polarization, LOPAC1280 library (AID 687035; in the data active means inhibition above about 37%); conditions: Purified HCV NS3 helicase, Cy5-dT15 ssDNA binding fluorescence polarization; stronger effect = higher value; concentration not given here
# [18] = Cy5 fluorescence quenching or enhancement artefacts, artefact control for HCV NS3 helicase inhibitor project, biochemical, LOPAC1280 (AID 687037; call rule not given here); conditions: Cy5-DNA-NS3h complex fluorescence interference counterscreen
# [19] = phospholipid biosynthesis inhibitors in animal cells, primary screen, cell-based, LOPAC library, screen 4 (AID 1347384; call rule not given here); conditions: phospholipid biosynthesis inhibition screen, at 10 µM
# [20] = molecular target: NAD(+) hydrolase SARM1 (Homo sapiens) (UniProt Q6SZW1); test: SARM1 TIR NADase inhibitors, cell lysate, NAD-Glo luminescence (AID 1508614;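 active means compound whose remaining NAD level is above about 45 nM, limit read from the data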); conditions: SAM-TIR HEK293T lysate NADase, at 1 µM, stronger effect = higher value
# [21] = MELAS cybrid survival, CellTiter-Glo 48 h, stronger effect = higher value
# [22] = Rieske KO mouse fibroblast survival, CellTiter-Glo 72 h
# Chain of NAD(+) hydrolase SARM1 (Homo sapiens) (Q6SZW1 whole entry, looked up): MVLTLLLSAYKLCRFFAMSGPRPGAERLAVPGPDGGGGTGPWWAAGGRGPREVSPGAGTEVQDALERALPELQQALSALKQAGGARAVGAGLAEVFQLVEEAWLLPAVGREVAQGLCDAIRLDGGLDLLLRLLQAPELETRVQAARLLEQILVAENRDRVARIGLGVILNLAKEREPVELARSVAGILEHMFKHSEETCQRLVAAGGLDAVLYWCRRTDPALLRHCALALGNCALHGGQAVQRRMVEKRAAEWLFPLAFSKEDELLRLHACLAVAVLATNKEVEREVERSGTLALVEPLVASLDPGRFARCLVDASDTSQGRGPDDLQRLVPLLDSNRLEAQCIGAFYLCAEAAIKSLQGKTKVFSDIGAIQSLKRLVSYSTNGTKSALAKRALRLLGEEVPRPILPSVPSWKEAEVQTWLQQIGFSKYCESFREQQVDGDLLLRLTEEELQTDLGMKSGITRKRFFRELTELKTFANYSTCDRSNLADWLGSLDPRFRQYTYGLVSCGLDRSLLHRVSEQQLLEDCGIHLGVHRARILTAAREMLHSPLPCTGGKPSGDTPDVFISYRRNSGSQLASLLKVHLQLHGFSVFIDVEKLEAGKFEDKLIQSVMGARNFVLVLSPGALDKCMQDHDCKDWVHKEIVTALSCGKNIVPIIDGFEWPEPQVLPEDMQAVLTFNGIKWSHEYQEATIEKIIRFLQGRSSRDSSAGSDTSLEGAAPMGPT
# Chain of Plasmodium falciparum protein kinase 6 (PK6, PF3D7_1337100) (Q8IDW1 1-305): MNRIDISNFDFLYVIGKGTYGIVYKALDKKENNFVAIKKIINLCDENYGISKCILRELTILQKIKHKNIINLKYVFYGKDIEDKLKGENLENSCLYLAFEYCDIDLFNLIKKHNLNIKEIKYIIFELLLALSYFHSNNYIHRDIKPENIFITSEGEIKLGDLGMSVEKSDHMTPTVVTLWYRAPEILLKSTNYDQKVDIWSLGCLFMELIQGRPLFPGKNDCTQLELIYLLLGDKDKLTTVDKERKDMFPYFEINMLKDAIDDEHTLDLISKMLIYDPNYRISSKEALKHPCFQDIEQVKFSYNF
# Chain of Protein kinase 7 (PK7), Plasmodium falciparum 3D7 (PF3D7_0213400) (Q7YTF7 1-343): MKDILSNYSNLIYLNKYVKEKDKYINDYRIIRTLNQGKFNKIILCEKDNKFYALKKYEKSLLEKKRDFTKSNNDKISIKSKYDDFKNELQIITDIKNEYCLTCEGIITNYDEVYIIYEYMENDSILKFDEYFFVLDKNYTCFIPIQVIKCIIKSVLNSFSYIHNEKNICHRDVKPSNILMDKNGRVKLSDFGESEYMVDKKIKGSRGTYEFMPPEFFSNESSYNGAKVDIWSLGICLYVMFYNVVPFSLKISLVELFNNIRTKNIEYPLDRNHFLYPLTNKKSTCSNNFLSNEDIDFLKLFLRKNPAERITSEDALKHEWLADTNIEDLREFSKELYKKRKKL
# Chain of L-lactate dehydrogenase (Plasmodium falciparum (isolate CDC / Honduras)) (Q27743 whole entry, looked up): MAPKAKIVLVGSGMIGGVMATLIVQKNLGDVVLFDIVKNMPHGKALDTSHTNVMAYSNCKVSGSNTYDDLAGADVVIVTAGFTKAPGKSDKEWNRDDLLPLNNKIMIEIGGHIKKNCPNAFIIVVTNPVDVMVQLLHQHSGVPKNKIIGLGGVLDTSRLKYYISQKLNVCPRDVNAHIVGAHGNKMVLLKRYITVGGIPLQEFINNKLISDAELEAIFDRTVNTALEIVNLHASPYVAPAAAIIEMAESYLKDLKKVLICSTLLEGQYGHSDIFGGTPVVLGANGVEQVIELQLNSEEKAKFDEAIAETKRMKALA
# Chain of Calcium-dependent protein kinase 4 (Plasmodium falciparum (isolate 3D7)) (Q8IBS5 whole entry, looked up): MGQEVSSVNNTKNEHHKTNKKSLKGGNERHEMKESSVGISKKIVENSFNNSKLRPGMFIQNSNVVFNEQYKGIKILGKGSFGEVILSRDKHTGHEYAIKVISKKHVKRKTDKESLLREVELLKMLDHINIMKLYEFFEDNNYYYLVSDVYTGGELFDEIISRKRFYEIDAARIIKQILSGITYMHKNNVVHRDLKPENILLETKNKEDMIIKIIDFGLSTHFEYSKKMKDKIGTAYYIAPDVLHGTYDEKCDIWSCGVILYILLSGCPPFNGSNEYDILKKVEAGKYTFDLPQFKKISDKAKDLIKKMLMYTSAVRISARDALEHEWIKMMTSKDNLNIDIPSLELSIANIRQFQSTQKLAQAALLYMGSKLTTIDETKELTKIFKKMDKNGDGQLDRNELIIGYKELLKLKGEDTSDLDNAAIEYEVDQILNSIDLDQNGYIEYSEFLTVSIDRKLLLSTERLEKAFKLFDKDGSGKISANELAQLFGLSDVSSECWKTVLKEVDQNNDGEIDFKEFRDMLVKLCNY
compound,measurement,setting,value
CC[C@H]1CN2CC[C@H]1C[C@H]2[C@H](O)c1cc(-c2ccc(SC)cc2)nc2ccc(OC)cc12,growth inhibition,[1],99% (active)
same,inhibition,[2],9% (inactive)
same,inhibition,[3],-1% (inactive)
same,growth inhibition,[4],98% (active)
same,outcome,[5],inactive
same,outcome,[6],inactive
same,outcome,[7],inactive
CC(C)[C@]12O[C@H]1[C@@H]1O[C@]13[C@]1(O[C@H]1C[C@H]1C4=C(CC[C@@]13C)C(=O)OC4)[C@@H]2O,outcome,[8],inactive
same,outcome,[9],inactive
same,outcome,[10],inactive
same,SSMD,[11],-5.07
same,cell count,[11],6670
same,plate-normalised HSF1 focus index,[11],0.769 (inactive)
Oc1cc2c(cc1O)[C@H]1c3ccccc3CN[C@@H]1CC2,remaining activity,[12],97.5% (inactive)
same,z-score,[13],-1.23 (inactive)
Cc1ncc2n1-c1ccc(Cl)cc1C(c1ccccc1F)=NC2,z-score,[13],0.59 (inactive)
C[C@]12CC(=CO)C(=O)C[C@@H]1CC[C@@H]1[C@@H]2CC[C@@]2(C)[C@H]1CC[C@]2(C)O,z-score,[14]; [21],0.172 (inactive)
same,z-score,[14]; [22],0.741
O=C1Nc2ccc(Cl)cc2C(c2ccccc2Cl)=NC1O (centres undefined),inhibition,[15],-16.4%
same,score,[16],0.78
same,z-score,[13],0.845 (inactive)
CN=C1CN(O)C(c2ccccc2)=c2cc(Cl)ccc2=N1,inhibition,[15],6.92%
same,score,[16],1.19
same,z-score,[13],0.34 (inactive)
Cc1nnc2n1-c1ccc(Cl)cc1C(c1ccccc1)=NC2,z-score,[13],0.965 (inactive)
CC[C@@H](C(N)=O)N1CCCC1=O,inhibition,[17],-4% (inactive)
same,fluorescence ratio (interference),[18],1 (inactive)
same,outcome,[8],inactive
same,outcome,[9],inactive
same,outcome,[10],inactive
same,outcome,[19],inactive
same,z-score,[14]; [21],-0.985 (inactive) and 0.498 (inactive)
same,z-score,[14]; [22],0.204 and -0.0344
same,z-score,[13],0.685 (inactive) and 0.535 (inactive)
CCN(C(C)=O)c1cccc(-c2ccnc3c(C#N)cnn23)c1,z-score,[14]; [21],0.804 (inactive)
same,z-score,[14]; [22],0.277
same,remaining NAD,[20],10 nM (inactive)
same,z-score,[13],0.945 (inactive)
COC(=O)N1CCN(C(=O)Cc2ccc(Cl)c(Cl)c2)C(CN2CCCC2)C1 (centres undefined),inhibition,[17],-4% (inactive)
same,fluorescence ratio (interference),[18],1 (inactive)
same,outcome,[19],inactive
same,z-score,[13],-0.09 (inactive) and 0.285 (inactive)
CC12CCC(=O)C=C1CCC1C2CCC2(C)C(O)CCC12 (centres undefined),z-score,[13],-0.235 (inactive)
CS(=O)(=O)Nc1ccc(Cc2noc(-c3ccc4[nH]cc(CCN)c4c3)n2)cc1,remaining activity,[12],103% (inactive)
same,z-score,[13],0.895 (inactive) and 2.6 (active)
c1cncc(C2CCCN2)c1 (centres undefined),z-score,[13],0.385 (inactive)
CN1C(=O)CN=C(c2ccccc2)c2cc(Cl)ccc21,inhibition,[15],-7.18%
same,score,[16],0.95
same,z-score,[13],1.09 (inactive)
Clc1ccc(CON=C(Cn2ccnc2)c2ccc(Cl)cc2Cl)c(Cl)c1,z-score,[13],-1.88 (inactive)
CCCCCCCCCOc1ccc2[nH]cc(CCN)c2c1,z-score,[13],-1.44 (inactive)
COc1ccc(CCN)cc1OC,z-score,[14]; [21],0.19 (inactive)
same,z-score,[14]; [22],0.0302
same,z-score,[13],0.46 (inactive)
C[N+]1(C)CCN(c2ccccc2)CC1,inhibition,[17],-1% (inactive)
same,fluorescence ratio (interference),[18],1 (inactive)
same,outcome,[19],inactive
same,z-score,[13],0.43 (inactive) and 1.15 (inactive)
O[C@@H]1CCCC[C@H]1N1CCC(c2ccccc2)CC1,remaining activity,[12],96.8% (inactive)
same,z-score,[14]; [21],-0.566 (inactive)
same,z-score,[14]; [22],-0.671
same,z-score,[13],-0.07 (inactive)
C[C@]12CCC(=O)C=C1CC[C@@H]1[C@@H]2CC[C@@]2(C)[C@H]1CC[C@]2(C)O,outcome,[8],inactive
same,outcome,[9],inactive
NC(=NCc1ccc(Cl)cc1)SCCCc1cnc[nH]1,remaining activity,[12],102% (inactive)
same,z-score,[13],-1.21 (inactive) and 0.08 (inactive)
CCOC(=O)C1(c2ccccc2)CCN(CCC(C#N)(c2ccccc2)c2ccccc2)CC1,z-score,[13],-1.88 (inactive)
c1ccc(Cn2ccnc2)cc1,z-score,[13],0.075 (inactive)
NCCc1ccccn1,remaining activity,[12],108% (inactive)
same,z-score,[13],0.8 (inactive) and -0.145 (inactive)
CCCCC/C=C\C/C=C\C/C=C\C/C=C\CCCC(=O)Nc1ccc(O)cc1,remaining activity,[12],113% (inactive)
same,z-score,[13],-0.695 (inactive)
CC[C@@H]1/C=C/C=C/C[C@H](C)[C@@H](O)[C@](C)(O)C(=O)[C@H](C)[C@@H](O)[C@H](C)C(=O)[C@H](C)[C@@H](O)[C@H](C)/C=C/C(=O)O[C@H]2[C@@H](C)[C@@H](CC1)O[C@@]1(CC[C@@H](C)[C@@H](C[C@H](C)O)O1)[C@@H]2C,inhibition,[15],-0.04%
same,score,[16],-0.11
Cc1ccc(-c2nc3ccc(C)cn3c2CC(=O)N(C)C)cc1,remaining NAD,[20],10 nM (inactive)
same,z-score,[13],1.03 (inactive)
O=C1CN=C(c2ccccc2)c2cc([N+](=O)[O-])ccc2N1,z-score,[13],1.3 (inactive)
C[C@]12CC[C@H]3[C@@H](CCC4=CC(=O)CC[C@@H]43)[C@@H]1CC[C@@H]2O,z-score,[14]; [21],0.634 (inactive)
same,z-score,[14]; [22],0.271

# Reference: PubChem BioAssay
